# Laboratory results reported in ChEMBL document CHEMBL1961873, “Compounds: GSK PKIS; Assays: Nanosyn kinase panel” (2012).
# Experiments:
# [1] = target: Sphingosine kinase 1 (Homo sapiens) (UniProt Q9NYA1); conditions: at 1 µM;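 further: mean SPHK1 inhibition value reported from the GSK PKIS kinase panel screen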
# [2] = target: T1, Sphingosine kinase 2 (Homo sapiens) (UniProt Q9NRA0); conditions: at 0.1 µM
# T1 sequence (whole entry): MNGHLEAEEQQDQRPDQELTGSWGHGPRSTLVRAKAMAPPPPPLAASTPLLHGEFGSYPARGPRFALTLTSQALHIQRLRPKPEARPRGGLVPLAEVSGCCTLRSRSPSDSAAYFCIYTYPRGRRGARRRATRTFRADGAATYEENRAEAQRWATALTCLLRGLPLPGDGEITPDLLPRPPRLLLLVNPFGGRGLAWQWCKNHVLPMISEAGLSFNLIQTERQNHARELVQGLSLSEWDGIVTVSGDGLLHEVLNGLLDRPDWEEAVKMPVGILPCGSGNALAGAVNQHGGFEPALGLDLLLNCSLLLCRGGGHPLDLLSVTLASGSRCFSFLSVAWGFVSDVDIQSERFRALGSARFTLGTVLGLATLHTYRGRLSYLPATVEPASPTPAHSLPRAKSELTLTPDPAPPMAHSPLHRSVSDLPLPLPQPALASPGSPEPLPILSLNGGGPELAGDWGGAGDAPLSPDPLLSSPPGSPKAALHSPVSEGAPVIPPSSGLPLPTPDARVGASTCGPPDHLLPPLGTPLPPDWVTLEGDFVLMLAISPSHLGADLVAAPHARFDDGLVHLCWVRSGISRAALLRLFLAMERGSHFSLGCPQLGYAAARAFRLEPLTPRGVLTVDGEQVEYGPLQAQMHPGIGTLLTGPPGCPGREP
# [3] = target: T1, Sphingosine kinase 2 (Homo sapiens); conditions: at 1 µM
# [4] = target: Casein kinase II subunit alpha (Homo sapiens) (UniProt P68400); conditions: at 0.1 µM
# Sequence of Casein kinase II subunit alpha (Homo sapiens) (P68400 whole entry, looked up): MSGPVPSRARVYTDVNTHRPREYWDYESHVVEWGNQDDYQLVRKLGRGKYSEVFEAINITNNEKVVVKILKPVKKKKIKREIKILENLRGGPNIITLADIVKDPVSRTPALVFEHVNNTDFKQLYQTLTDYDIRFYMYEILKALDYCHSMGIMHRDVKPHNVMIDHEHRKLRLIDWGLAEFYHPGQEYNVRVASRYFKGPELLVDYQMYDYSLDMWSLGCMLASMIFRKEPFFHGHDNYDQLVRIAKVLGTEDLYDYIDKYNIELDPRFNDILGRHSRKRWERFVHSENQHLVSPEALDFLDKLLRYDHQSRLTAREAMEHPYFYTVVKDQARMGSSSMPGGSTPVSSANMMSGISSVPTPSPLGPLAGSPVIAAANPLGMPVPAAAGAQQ
# [5] = target: Casein kinase II subunit alpha (Homo sapiens) (UniProt P68400); conditions: at 1 µM
# [6] = target: T2, Inhibitor of nuclear factor kappa-B kinase subunit alpha (Homo sapiens) (UniProt O15111); conditions: at 0.1 µM
# T2 sequence (whole entry): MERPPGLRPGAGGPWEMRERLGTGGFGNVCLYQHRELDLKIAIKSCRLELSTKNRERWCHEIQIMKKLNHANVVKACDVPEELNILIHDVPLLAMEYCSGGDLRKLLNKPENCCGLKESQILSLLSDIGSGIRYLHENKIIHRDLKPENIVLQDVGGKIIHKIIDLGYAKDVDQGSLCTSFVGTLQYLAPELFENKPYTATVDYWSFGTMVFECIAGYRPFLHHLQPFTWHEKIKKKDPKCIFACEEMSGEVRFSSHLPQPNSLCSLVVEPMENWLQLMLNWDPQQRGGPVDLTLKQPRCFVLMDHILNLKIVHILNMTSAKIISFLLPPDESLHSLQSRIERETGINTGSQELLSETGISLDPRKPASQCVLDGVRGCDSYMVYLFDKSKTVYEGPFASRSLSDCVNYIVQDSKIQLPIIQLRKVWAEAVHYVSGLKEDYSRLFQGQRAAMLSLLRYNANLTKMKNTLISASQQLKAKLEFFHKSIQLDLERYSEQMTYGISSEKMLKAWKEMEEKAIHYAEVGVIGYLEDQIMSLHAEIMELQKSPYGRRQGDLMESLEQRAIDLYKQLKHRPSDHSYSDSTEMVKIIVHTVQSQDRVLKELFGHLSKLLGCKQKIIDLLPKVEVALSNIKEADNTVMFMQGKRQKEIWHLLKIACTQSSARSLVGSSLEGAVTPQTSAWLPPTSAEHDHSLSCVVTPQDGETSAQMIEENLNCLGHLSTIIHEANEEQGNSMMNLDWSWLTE
# [7] = target: T2, Inhibitor of nuclear factor kappa-B kinase subunit alpha (Homo sapiens); conditions: at 1 µM
# [8] = target: T3, Inhibitor of nuclear factor kappa-B kinase subunit beta (Homo sapiens) (UniProt O14920); conditions: at 0.1 µM
# T3 sequence (whole entry): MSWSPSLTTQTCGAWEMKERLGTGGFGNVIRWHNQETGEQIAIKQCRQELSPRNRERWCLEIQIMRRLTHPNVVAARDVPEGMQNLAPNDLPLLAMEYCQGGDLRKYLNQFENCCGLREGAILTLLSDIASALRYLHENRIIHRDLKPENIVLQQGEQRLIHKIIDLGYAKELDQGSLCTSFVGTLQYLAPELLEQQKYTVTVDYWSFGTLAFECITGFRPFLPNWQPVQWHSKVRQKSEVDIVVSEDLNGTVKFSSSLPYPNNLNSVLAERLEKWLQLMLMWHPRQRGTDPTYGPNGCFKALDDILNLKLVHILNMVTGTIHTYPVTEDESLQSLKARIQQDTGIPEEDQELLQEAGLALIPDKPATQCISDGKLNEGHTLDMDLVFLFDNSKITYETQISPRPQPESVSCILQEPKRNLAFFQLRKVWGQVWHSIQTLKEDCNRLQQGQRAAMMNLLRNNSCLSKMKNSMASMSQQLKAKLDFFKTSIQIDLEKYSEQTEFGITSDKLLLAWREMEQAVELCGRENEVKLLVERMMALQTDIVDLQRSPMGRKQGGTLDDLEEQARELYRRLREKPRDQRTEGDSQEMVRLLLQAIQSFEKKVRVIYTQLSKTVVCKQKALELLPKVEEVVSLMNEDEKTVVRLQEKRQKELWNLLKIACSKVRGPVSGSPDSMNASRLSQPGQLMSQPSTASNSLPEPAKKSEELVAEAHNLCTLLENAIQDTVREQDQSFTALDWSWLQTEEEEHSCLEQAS
# [9] = target: T3, Inhibitor of nuclear factor kappa-B kinase subunit beta (Homo sapiens); conditions: at 1 µM
# [10] = target: T4, Inhibitor of nuclear factor kappa-B kinase subunit epsilon (Homo sapiens) (UniProt Q14164); conditions: at 0.1 µM
# T4 sequence (whole entry): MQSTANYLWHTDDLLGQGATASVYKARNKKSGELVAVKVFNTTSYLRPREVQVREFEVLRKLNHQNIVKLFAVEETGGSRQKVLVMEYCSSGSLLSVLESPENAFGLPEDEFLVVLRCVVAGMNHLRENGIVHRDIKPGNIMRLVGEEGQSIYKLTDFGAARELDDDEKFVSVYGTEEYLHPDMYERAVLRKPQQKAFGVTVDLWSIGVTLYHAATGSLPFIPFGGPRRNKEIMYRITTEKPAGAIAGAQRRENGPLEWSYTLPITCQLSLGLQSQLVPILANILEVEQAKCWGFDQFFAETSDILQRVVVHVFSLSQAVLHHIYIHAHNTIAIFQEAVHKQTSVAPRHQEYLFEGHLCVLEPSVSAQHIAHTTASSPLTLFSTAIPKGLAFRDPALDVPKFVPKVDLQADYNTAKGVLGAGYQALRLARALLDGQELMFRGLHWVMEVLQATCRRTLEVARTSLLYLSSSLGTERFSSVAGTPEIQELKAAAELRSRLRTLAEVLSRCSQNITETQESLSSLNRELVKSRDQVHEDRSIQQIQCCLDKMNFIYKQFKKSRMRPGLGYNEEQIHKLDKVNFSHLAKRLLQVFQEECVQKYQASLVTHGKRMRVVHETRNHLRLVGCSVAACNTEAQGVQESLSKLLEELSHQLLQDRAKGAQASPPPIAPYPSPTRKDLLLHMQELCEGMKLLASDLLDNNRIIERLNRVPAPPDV
# [11] = target: T4, Inhibitor of nuclear factor kappa-B kinase subunit epsilon (Homo sapiens); conditions: at 1 µM
# [12] = target: T5, Serine/threonine-protein kinase Nek1 (Homo sapiens) (UniProt Q96PY6); conditions: at 0.1 µM
# T5 sequence (whole entry): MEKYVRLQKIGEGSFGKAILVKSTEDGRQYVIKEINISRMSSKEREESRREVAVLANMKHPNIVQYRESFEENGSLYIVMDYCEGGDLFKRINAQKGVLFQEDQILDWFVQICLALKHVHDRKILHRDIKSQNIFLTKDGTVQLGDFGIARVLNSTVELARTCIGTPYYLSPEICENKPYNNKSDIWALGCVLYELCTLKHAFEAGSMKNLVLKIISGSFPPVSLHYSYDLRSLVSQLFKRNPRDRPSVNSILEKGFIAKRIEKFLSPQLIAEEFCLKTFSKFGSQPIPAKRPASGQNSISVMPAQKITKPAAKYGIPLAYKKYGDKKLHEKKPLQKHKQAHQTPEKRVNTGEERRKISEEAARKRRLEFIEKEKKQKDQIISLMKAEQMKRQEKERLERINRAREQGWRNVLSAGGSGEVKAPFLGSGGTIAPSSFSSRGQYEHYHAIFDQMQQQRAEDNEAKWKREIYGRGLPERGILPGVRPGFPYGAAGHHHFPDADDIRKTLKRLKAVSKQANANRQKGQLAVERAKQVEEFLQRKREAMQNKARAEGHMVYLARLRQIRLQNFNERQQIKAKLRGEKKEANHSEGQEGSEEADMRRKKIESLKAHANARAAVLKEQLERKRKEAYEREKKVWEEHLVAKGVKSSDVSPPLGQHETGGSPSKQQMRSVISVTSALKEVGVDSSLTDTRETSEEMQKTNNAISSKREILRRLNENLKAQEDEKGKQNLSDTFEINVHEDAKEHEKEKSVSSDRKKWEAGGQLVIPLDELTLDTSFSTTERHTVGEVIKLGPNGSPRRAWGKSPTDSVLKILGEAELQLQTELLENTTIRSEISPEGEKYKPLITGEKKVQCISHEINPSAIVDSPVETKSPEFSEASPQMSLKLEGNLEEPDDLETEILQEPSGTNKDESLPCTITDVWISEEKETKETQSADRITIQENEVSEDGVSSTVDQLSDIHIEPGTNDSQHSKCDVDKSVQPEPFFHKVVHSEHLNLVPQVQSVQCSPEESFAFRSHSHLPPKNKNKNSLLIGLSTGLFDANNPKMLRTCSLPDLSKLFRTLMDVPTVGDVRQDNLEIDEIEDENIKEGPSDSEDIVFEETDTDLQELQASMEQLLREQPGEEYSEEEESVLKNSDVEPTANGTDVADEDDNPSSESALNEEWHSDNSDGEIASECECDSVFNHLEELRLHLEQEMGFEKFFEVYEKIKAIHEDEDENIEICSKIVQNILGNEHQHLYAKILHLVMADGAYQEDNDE
# [13] = target: T5, Serine/threonine-protein kinase Nek1 (Homo sapiens); conditions: at 1 µM
# [14] = target: T6, Serine/threonine-protein kinase Nek2 (Homo sapiens) (UniProt P51955); conditions: at 0.1 µM
# T6 sequence (whole entry): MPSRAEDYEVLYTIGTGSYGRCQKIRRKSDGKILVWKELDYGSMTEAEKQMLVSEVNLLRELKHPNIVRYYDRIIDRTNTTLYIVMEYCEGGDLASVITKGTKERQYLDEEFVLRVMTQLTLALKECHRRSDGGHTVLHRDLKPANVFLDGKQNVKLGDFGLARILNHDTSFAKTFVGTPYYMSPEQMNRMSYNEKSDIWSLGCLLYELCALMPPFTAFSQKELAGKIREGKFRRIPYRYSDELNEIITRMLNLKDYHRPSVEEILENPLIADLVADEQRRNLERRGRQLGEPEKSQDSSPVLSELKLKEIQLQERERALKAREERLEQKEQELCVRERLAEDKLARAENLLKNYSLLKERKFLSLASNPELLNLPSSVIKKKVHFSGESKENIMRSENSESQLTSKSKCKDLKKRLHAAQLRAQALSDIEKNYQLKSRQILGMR
# [15] = target: T6, Serine/threonine-protein kinase Nek2 (Homo sapiens); conditions: at 1 µM
# [16] = target: Serine/threonine-protein kinase Nek6 (Homo sapiens) (UniProt Q9HC98); conditions: at 0.1 µM
# Sequence of Serine/threonine-protein kinase Nek6 (Homo sapiens) (Q9HC98 whole entry): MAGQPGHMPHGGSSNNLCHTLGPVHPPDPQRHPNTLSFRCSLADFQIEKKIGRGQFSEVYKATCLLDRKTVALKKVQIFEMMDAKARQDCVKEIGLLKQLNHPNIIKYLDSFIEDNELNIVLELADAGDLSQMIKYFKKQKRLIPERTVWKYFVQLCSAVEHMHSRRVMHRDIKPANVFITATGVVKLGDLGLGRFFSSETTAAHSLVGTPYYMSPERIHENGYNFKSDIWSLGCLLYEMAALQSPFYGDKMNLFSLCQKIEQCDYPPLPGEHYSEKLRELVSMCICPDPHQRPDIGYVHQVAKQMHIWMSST
# [17] = target: Serine/threonine-protein kinase Nek6 (Homo sapiens) (UniProt Q9HC98); conditions: at 1 µM
# [18] = target: Serine/threonine-protein kinase Nek7 (Homo sapiens) (UniProt Q8TDX7); conditions: at 0.1 µM
# Sequence of Serine/threonine-protein kinase Nek7 (Homo sapiens) (Q8TDX7 whole entry, looked up): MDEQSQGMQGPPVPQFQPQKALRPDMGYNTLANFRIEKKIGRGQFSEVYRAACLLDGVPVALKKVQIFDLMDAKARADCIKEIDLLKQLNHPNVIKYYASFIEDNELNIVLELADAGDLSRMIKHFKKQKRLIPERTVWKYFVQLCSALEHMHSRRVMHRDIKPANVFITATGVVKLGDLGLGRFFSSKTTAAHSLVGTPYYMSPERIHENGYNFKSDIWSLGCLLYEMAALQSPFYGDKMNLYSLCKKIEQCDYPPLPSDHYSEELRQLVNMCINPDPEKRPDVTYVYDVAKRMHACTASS
# [19] = target: Serine/threonine-protein kinase Nek7 (Homo sapiens) (UniProt Q8TDX7); conditions: at 1 µM
# [20] = target: T7, Serine/threonine-protein kinase Nek9 (Homo sapiens) (UniProt Q8TD19); conditions: at 0.1 µM;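 further: reported value is the mean percent inhibition of NEK9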
# T7 sequence (whole entry): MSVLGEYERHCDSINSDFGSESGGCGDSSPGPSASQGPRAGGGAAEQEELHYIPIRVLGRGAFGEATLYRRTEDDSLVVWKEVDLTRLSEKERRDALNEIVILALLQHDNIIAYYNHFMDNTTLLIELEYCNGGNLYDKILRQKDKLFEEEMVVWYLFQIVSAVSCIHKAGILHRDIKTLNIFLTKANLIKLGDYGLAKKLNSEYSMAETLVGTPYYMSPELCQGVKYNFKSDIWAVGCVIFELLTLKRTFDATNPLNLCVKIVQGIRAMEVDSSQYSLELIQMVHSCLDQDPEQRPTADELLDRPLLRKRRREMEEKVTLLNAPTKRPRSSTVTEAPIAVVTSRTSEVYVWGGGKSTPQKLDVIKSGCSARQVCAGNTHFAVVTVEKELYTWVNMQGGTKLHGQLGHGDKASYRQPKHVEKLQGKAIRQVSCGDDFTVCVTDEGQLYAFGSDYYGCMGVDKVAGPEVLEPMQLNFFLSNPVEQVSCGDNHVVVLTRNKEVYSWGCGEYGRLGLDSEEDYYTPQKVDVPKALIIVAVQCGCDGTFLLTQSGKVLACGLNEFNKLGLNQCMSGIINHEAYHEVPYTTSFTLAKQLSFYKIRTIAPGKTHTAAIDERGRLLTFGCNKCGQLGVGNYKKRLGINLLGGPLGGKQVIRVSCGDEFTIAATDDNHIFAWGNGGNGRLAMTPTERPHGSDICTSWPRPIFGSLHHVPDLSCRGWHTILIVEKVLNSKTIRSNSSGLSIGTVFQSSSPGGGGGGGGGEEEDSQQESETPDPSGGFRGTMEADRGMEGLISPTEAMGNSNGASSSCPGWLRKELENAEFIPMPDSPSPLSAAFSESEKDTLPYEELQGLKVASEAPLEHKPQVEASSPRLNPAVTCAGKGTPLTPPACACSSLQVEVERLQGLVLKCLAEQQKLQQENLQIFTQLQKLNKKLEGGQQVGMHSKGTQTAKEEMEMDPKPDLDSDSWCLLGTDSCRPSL
# Sequence of Sphingosine kinase 1 (Homo sapiens) (Q9NYA1 whole entry): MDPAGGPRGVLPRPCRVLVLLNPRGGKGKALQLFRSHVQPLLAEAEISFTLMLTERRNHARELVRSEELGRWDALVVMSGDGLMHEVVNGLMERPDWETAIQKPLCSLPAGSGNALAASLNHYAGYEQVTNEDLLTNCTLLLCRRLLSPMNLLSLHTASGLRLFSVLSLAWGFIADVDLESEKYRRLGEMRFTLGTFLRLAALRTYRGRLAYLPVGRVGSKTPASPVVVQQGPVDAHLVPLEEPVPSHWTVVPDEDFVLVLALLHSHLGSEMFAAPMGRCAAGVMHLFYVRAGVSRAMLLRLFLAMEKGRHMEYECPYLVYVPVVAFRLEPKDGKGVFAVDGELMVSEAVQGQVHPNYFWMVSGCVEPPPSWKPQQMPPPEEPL
compound,measurement,setting,value
Fc1ccc(-c2nc3n(c2-c2ccncc2)CCS3)cc1,inhibition,[1],-0.03%
same,inhibition,[2],-0.14%
same,inhibition,[3],-0.18%
same,inhibition,[4],0.53%
same,inhibition,[5],-1.41%
same,inhibition,[6],5.66%
same,inhibition,[7],4.06%
same,inhibition,[8],6.22%
same,inhibition,[9],4.63%
same,inhibition,[10],5.03%
same,inhibition,[11],4.11%
same,inhibition,[12],2.77%
same,inhibition,[13],2.98%
same,inhibition,[14],4.83%
same,inhibition,[15],4.36%
same,inhibition,[16],0.55%
same,inhibition,[17],0.72%
same,inhibition,[18],5.52%
same,inhibition,[19],2.5%
same,inhibition,[20],2.21%
